Assay outcomes (PubChem)
TDP1 cell CPT – growth inhibition of DT40 Tdp1-/-;hTDP1 cells with camptothecin (screen for TDP1 inhibitors); chicken DT40 Tdp1-/-;hTDP1 cells + 20 nM CPT, ATP luminescence, 48 h; Potency, µM (top dose mostly 46.2 µM), for the others: top-dose activity change, negative = growth inhibition, actives largely listed as inhibitors; hit rate 12% among 420,000; note: potency is the fitted concentration of half-maximal effect; nearly all actives have a fitted effect of over 55% in size
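Cell growth measured by CellTiter-Glo luminescence after a minimum 48 h, 37 C compound exposure with 20 nM CPT in Tdp1-knockout DT40 cells stably expressing hTDP1, seeded 400/well; qHTS titration format.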
IL1B secr inh – blocks inflammasome-driven IL-1 beta release; THP-1 LPS/ATP IL-1B secretion, AlphaLISA, 16 h; stronger effect = lower value; hit rate 4.7% among 360,000; activity change, % at 57.5 µM; in the data active = activity change below about -50%; inconclusive = mostly about -30% to -49%
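THP-1 cells pretreated 1 hr with compounds (up to 57.5 uM final), then stimulated with LPS (250 ng/mL final) plus ATP (1.25 mM final); secreted IL-1B measured by AlphaLISA after 16 hr, decreased signal indicating inhibition.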
DT40 TDP1 no CPT – qHTS for Inhibitors of human tyrosyl-DNA phosphodiesterase 1 (TDP1): qHTS in cells in absence of CPT; DT40 Tdp1-/- hTDP1 cells, no CPT, ATP luminescence, 48 h; Potency, µM (top dose mostly 46.2 µM), for the others: at the highest dose activity change, negative = growth inhibition, hits mostly inhibitors; hit rate 15% among 420,000; AID 686978, 2013; note: potency is the fitted concentration of half-maximal effect; nearly all actives have a fitted effect of over 55% in size
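Stably hTDP1-transfected Tdp1-null chicken DT40 cells were treated with library compounds minus camptothecin and grown for at least 48 hr at 37 °C, after which cellular ATP was quantified by luminescence.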
HT1080-NT tox – kills 2HG-producing HT-1080-NT fibrosarcoma cells; HT-1080-NT fibrosarcoma viability, CellTiter-Glo ATP luminescence, 48 h; Potency, µM (highest dose often 46.1 µM), for inactives: top-dose activity, negative = less viability, most hits filed as cytotoxic; hit rate 1.6% among 360,000; AID 686970;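 note: NT is the 2HG producing partner of a matched IDH1 knockdown line; potency is the fitted concentration of half-maximal effect; 0% = DMSO-treated cells and -100% = media-only wells without cells; nearly all actives have a fitted effect of over 55% in size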
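HT-1080-NT; 750 cells/well; 5% FBS RPMI; 48 h compound, 37 degrees C; CellTiter-Glo luminescence; curve fitting and curve-class assignment.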
HT1080 IDH1KD tx – kills HT-1080 cells with IDH1 knockdown. HT-1080 IDH1 knockdown viability, ATP luminescence, 48 h. Potency, µM (titrated, usually from 46.1 µM), inactives show at the highest dose activity, negative = toxicity, usual class: cytotoxic. hit rate 2% among 360,000. AID 686971;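 note: potency is the fitted concentration of half-maximal effect; 0% = DMSO wells and -100% = cell-free medium wells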
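Assay cells: HT-1080 with IDH1 knockdown, 750 per well, RPMI/5% FBS. Exposure: 48 h at 37 °C following 2 h pre-incubation. Read: CellTiter-Glo luminescence; fitted concentration-response, curve class assigned.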
Numbers without * were called inactive; ? = inconclusive; . = no result given; [ ] = dose if it differs, or a comment. A selection: hits, their analogues and other compounds. The true share with any hit is near 19%. Unless noted, calls come from the whole dose curve; as a rule, active = well fitted curve in the direction sought with a large enough effect; inconclusive = small, poorly fitted or top-dose-only effect, or another doubt; inactive = no such curve, though single readings can be large; an effect the other way counts as inactive or inconclusive. Unless noted, % is set by controls: 0 for no effect and ±100 for the full control effect.

SMILES	TDP1 cell CPT	IL1B secr inh	DT40 TDP1 no CPT	HT1080-NT tox	HT1080 IDH1KD tx
COc1cccc(CNC(=O)C2CCN(S(=O)(=O)N3CCCCC3)CC2)c1	-20.8%	3.2	-15.1%	9.7%	-4.1%
Cc1ccccc1-c1cc(C(=O)NCc2ccc3c(c2)OCO3)nn1CC1CC(c2cccc([N+](=O)[O-])c2)=NO1 (configuration not stated)	-7.0%	-13.0	?	8.0%	-6.0%
CC(=O)NC(c1cccc(F)c1)c1nc(-c2ccc3ccccc3c2)cs1 (configuration not stated)	?	-28.5	?	-28.9%	?
COC(=O)c1ccc(NC(=O)c2ccccc2OCC(=O)Nc2ccc(Br)cc2)cc1	?	.	10µM*	?	?
CCCCNC(=O)c1oc2ccc(S(=O)(=O)N3CCCC3)cc2c1C	?	-19.3	?	-13.0%	-4.5%
CCOC(=O)COc1ccc(Br)cc1/C=C/c1[nH]c(=O)[nH]c(=O)c1[N+](=O)[O-]	-3.4%	-63.2*	?	18.4µM*	?
CCOC(=O)C1CCN(C(=O)CCc2c(C)nc3cc(-c4ccccc4)nn3c2C)CC1	?	2.5	-27.9%	7.3%	-0.5%
CCc1noc(C)c1C(=O)Nc1cc(S(=O)(=O)N2CCOCC2)ccc1OCC(F)(F)F	-3.3%	-11.6	-0.8%	-2.4%	-0.5%
COC(=O)c1c(OCc2cccnc2)cc(=O)n2c1CCN(C(=O)c1ccc(OC)c(F)c1)CC2	7.5%	.	-13.7%	.	.
COc1cc(C)nc(Oc2ccc(OCCOc3ccc(C)cc3)nn2)n1	?	17.4	-28.1%	0.4%	4.6%
O=C(Cn1c(=O)c2ccccc2n2nncc12)Nc1cccc(F)c1	0.2%	.	?	.	.
Cc1ccc(OCC(=O)N(Cc2ccco2)Cc2ccc(C)o2)cc1	16.4µM*	.	16.4µM*	.	.
CCc1ccc(CN(Cc2ccco2)C(=O)COc2ccccc2Cl)cc1	?	.	23.1µM*	.	.
COc1ccc(N2CCN(C(c3nnnn3CCc3ccccc3)C(C)C)CC2)cc1 (configuration not stated)	13µM*	-22.9	18.4µM*	-4.4%	-2.8%
CS(=O)(=O)c1ccc(C(=O)OCC(=O)Nc2ccc(OC(F)(F)F)cc2)cc1[N+](=O)[O-]	8.91µM*	.	10µM*	.	.
O=C(Nc1ccccc1N1CCOCC1)c1ccc(N2CCOCC2)c([N+](=O)[O-])c1	?	-18.2	?	?	10.1%
Cc1cc(C)c(Cn2c(=O)n(CCCC(=O)NCc3ccco3)c(=O)c3ccccc32)c(C)c1	?	0.0	18.4µM*	12.6%	10.6%
Cc1ccc(C2CCN(C(=O)c3cnn(-c4cccc(Cl)c4)c3C3CCN(C(=O)OC(C)(C)C)CC3)C2)cc1 (configuration not stated)	13µM*	.	7.31µM*	.	.
CCOC(=O)c1cnc2ccc(OCC)cc2c1NCCN1CCOCC1	?	-25.2	20.6µM*	8.6%	8.7%
Cc1cc(C)cc(-n2c(SCC(=O)Nc3ccc4c(c3)OCCO4)nc3c([nH]c4ccccc43)c2=O)c1	9.1%	.	-5.0%	.	.
O=C(Nc1ccccc1)c1ccc(Br)c(S(=O)(=O)N2CCCCC2)c1	18.4µM*	.	20.6µM*	.	.
CCCCCCC(=O)N(O)C1CC(=O)N(Cc2ccccc2)C1=O (configuration not stated)	13µM*	-87.5*	13µM*	?	?
Cc1cc(C)c(S(=O)(=O)c2ccccc2C)c(SCC(C)C)n1	?	10.2	23.1µM*	-3.1%	-5.1%
Cc1ccccc1-c1ccc2ncnc(N3CCN(C)CC3)c2c1	?	.	16.4µM*	.	.
CCOC(=O)N1CCN(C(=O)CSCc2ccc(Cl)cc2)CC1	?	24.5	?	-8.4%	-14.7%
SMILES	TDP1 cell CPT	IL1B secr inh	DT40 TDP1 no CPT	HT1080-NT tox	HT1080 IDH1KD tx
Cc1cc(C)c(OCC(=O)Nc2nc(-c3ccccn3)cs2)c(C)c1	3.66µM*	30.6	4.11µM*	-18.7%	?
CC(=O)N1CCCc2cc(S(=O)(=O)Nc3ccc(C)c(F)c3)ccc21	?	.	16.4µM*	.	.
CN(C)C(=O)CCc1ccc2c3c([nH]c2c1)[C@]1(C)[C@@H](C(=O)N2CCOCC2)C[C@H](CC(=O)NCCC2=CCCCC2)C(=O)N1CC3	-9.8%	-16.8	-24.8%	4.3%	8.6%
CC1(Oc2cccc(F)c2)CCN(Cc2ccc(-c3ccccc3)o2)C1 (configuration not stated)	23.1µM*	0.0	?	2.0%	3.4%
NC(=O)c1ccc(-c2nnn(CC(=O)N(C3CCCC3)C3CCS(=O)(=O)C3)n2)cc1 (configuration not stated)	7.0%	-4.8	0.7%	1.6%[9.24 µM]	0.2%
Cn1c(=O)[nH]c(=O)c2[nH]c(N(Cc3ccccc3)Cc3ccccc3)nc21	?	-14.3	14.6µM*	?	?
CCn1nnnc1NCc1cccc(Cl)c1	-15.4%	10.4	-1.7%	-8.7%	8.1%
CCOC(=O)c1[nH]cnc1C(=O)Nc1ccc(Cl)cc1	-29.6%	-11.3	-9.3%	23.8%	10.2%
COc1ccc(-n2c(-c3cccc(F)c3)nc3c(cnn3-c3ccc(C)cc3)c2=O)cc1	18.4µM*	.	25.9µM*	.	.
Oc1ccc(C[C@H]2CNCCN2CCc2cccc3ccccc23)cc1	?	-29.3	?	-25.3%	-10.6%
COc1ccc(CN2C(=O)C(CC(=O)NC(c3ccccc3)c3ccccc3)CC(C(=O)N(C(C)C)C(C)C)=C2C)cc1 (configuration not stated)	?	?	?	-15.4%	-8.4%
Cc1ccc2c(=O)[nH]c(Cc3ccccc3C(=O)O)nc2c1	?	-7.0	18.4µM*	0.0%	-2.3%
CCN(CC(=O)N1CCCC1)S(=O)(=O)c1ccc(OC)cc1	-1.2%	8.0	-20.1%	1.7%	19.3%
COc1ccc(N2CCN(C(=O)CCC(=O)N3CCOc4ccc(Cl)cc43)CC2)cc1	?	-7.9	?	-13.0%	-8.2%
CC(C)C12NC(=O)NC(=O)N1CCS2 (configuration not stated)	?	0.0	?	-3.3%	-8.0%
CC1(C(=O)Nc2ccc3c(c2)OCCO3)CN(S(C)(=O)=O)CC(=O)N1Cc1cccc(C(F)(F)F)c1 (configuration not stated)	17.0%	-5.1	-0.7%	16.6%	8.9%
CCOc1ccc(CCn2c(-c3ccco3)nc3ccccc3c2=O)cc1OCC	1.3µM*	-57.0*	0.82µM*	?	3.55µM*
